The whole screen tested about 330,000 compounds, of which about 4,100 (1.2%) were called active. Inconclusive results (about 2%) are left out. Rule for the calls: active = max response of -50% or lower; inconclusive = between -30% and -50%; inactive = -30% or higher. Many of the other results were omitted from the sample, so actives are more common in it than they were.
These compounds were tested against Phosphatidylinositol 5-phosphate 4-kinase type-2 alpha (Homo sapiens) (UniProt P48426) (assay: qHTS for Inhibitors of phosphatidylinositol 5-phosphate 4-kinase (PI5P4K)). Details: PI5P4Kalpha enzyme, ADP-Glo luminescence, 60 min; stronger effect = lower value.
Phosphatidylinositol 5-phosphate 4-kinase type-2 alpha (Homo sapiens), sequence (P48426 whole entry, looked up): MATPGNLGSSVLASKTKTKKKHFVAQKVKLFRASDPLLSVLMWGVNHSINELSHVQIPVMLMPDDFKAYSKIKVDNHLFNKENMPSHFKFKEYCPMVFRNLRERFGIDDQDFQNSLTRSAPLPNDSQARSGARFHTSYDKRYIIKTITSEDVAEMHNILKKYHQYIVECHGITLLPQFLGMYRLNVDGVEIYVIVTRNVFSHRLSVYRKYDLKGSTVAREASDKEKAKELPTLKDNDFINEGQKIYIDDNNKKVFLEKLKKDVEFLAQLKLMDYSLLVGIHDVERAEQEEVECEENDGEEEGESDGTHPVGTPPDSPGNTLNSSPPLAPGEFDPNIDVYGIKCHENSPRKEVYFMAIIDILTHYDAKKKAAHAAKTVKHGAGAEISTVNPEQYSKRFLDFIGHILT
Method in brief: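 Quantitative HTS of the MLSMR library against PI5P4Kalpha with substrate. ATP added last at 5 microM final; room temperature, 60 minutes. Remaining ATP depleted, ADP converted and read as luminescence.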
In the case of `COCCNC(=O)C1C(=O)Nc2ccccc2C(=O)N1c1ccc2c(c1)OCCO2` (stereo not given), the max response was 7.16% (inactive).
`CC1(OC(=O)C2CCCC2)C(=O)C=C2C=C(c3ccc(C#N)cc3)OC=C2C1=O` (stereo not given) was tested, and the max response was -76.4% (active).
With `COc1ccc(NC(=O)CSc2nc3ccccc3c(=O)n2C)cc1` the max response was 0.885% (inactive).
For `Cc1ccc(/C=N/NC(=S)Nc2cccc(S(=O)(=O)N(C)C)c2)o1`, the max response was -3.83% (inactive).
For `O=C(N/N=C/c1ccco1)c1csc2c1CCCC2`, the max response was -21.6% (inactive).
`CC(C)NC(=O)N1Cc2cc(C(=O)NCC(F)(F)F)nc(-c3cccc(-c4cc5ccccc5o4)c3)c2[C@@H]1CCO` was tested, and the max response was 10.9% (inactive).
In the case of `Cc1cccc(CNC(=O)c2sc(=O)n(Cc3ccccc3C)c2C)c1`, the max response was 0.532% (inactive).
With `CCS(=O)(=O)c1cc([N+](=O)[O-])c(Sc2ccccc2N)s1` the max response was -65.8% (active).
With `Nc1ccc2nc3c(=O)[nH]c(=S)[nH]c3nc2c1` the max response was -105% (active).
For `CN(Cc1ccccc1F)c1cc2c(c3c1ccn3C)C1CCC2O1` (stereo not given), the max response was -0.125% (inactive).
`CCn1cc(/C=C2/SC(=S)NC2=O)c(C)n1` was tested, and the max response was -66.5% (active).
For `COc1ccc(-c2coc3c(C(=O)NC(C)C)cccc23)c(C)c1`, the max response was -1.18% (inactive).
For `COc1ccc(C(C(=O)NCc2ccccc2)n2c(=O)c(-c3ccccc3)nc3ccccc32)cc1` (stereo not given), the max response was 7.1% (inactive).
`CC(=O)c1cccc(-c2cnc3c(NC=O)cc(-c4ccc(N5CCN(C)CC5)cc4)cn23)c1` was tested, and the max response was -0.912% (inactive).
For `CC(C)(C)OC(=O)N1CCN(C(=O)c2[nH]c(C(F)(F)F)nc2-c2ccccc2)CC1`, the max response was 6.39% (inactive).
For `O=C(Nc1nc(-c2ccncc2)cs1)C1COc2ccccc2O1` (stereo not given), the max response was -62.8% (active).
In the case of `CCOC(=O)COc1nc(C)cc(C(F)(F)F)c1C#N`, the max response was 3.55% (inactive).
`COc1ccc(NC(=O)C2Cc3c(-c4ccc(Cl)cc4)ccnc3O2)cc1` (stereo not given) was tested, and the max response was -2.22% (inactive).
`Nc1nc(CSc2nnnn2-c2ccccc2)nc(Nc2ccccc2)n1` was tested, and the max response was 2.21% (inactive).
With `Cc1ccc2[nH]cc(CCCN3C(=O)c4ccccc4C3=O)c2c1` the max response was -7.36% (inactive).
`CCc1nc2c(OCCc3cccc(OC)c3)cccn2c1N(C)C(=O)c1ccc(C)cc1` was tested, and the max response was 2.18% (inactive).
`COc1ccc(CCCc2nnc(SCc3nc4ccccc4c(=O)[nH]3)n2C)cc1` was tested, and the max response was -92.1% (active).
In the case of `CC(=O)Nc1cccc(-c2cc(NC=O)c3ncc(-c4ccc(F)c(Cl)c4)n3c2)c1`, the max response was -70.3% (active).
With `CC(=O)Nc1cc(-c2ccc(N3CCN(C)CC3)cc2)cn2c(-c3cccc(C(=O)N(C)C)c3)cnc12` the max response was 4.25% (inactive).
`FC(F)(F)c1cccc(-c2nc3ccccc3n2C(c2ccccc2)c2nc3ccccc3[nH]2)c1` (stereo not given) was tested, and the max response was -4.13% (inactive).
For `O=c1[nH]c2ccccc2n2c(-c3ccccc3)nnc12`, the max response was -92.9% (active).
With `COC1=C/C(=C/c2c(N)n3nc(CC(=O)N4CCOCC4)sc3nc2=O)C=CC1=O` the max response was -79.3% (active).
In the case of `O[C@H]1C[C@H](c2ccc(Cl)cc2)N(Cc2cccs2)C[C@@H]1n1cc(C2CC2)nn1`, the max response was 16.1% (inactive).
With `CC(C)N(Cc1nnc(-c2ccccc2Br)o1)C(=O)c1cc(Cl)nc2ccccc12` the max response was 9.3% (inactive).
With `CCCCN(C=O)c1c(CC)nc2c(OCc3ccccc3C(=O)OC)cccn12` the max response was -7.91% (inactive).
In the case of `O=C(CNC(=O)Cc1ccccc1)N=Nc1c(O)[nH]c2ccc(Br)cc12`, the max response was -6.57% (inactive).
With `COc1ccc(-n2nnnc2-c2nc3ccccc3s2)cc1` the max response was 11.9% (inactive).
In the case of `CCC(c1nc2ccccc2[nH]1)n1c(=O)c(-c2cccs2)nc2ccccc21` (stereo not given), the max response was 1.88% (inactive).
For `CC1=C/C(=N\OS(=O)(=O)c2ccccc2)C=CC1=O`, the max response was -78.8% (active).
With `C=CCNC(=O)CSc1nc2sc(C)c(C)c2c(=O)[nH]1` the max response was -2.42% (inactive).
In the case of `CC(C)(C)C1CCC(=O)N2CCC[C@]2(c2ccccc2)C1` (stereo not given in full), the max response was -0.325% (inactive).
With `Cc1ccc(/C=N/NC(=S)NC2CCCCC2)o1` the max response was -0.109% (inactive).
`Cc1sc2nc(CSCC(=O)Nc3c(Cl)cccc3Cl)[nH]c(=O)c2c1C` was tested, and the max response was 1.38% (inactive).
With `Nc1nnc(SCC(=O)Nc2ccc3nc(SCC(=O)Nc4ccccc4)sc3c2)s1` the max response was -22.9% (inactive).
In the case of `O=C(NNC(=S)NCc1ccco1)C(c1ccccc1)c1ccccc1`, the max response was -8.48% (inactive).
`C#CCOc1ccc(/C=C2/C(=O)NN(c3ccccc3)C2=O)cc1OC` was tested, and the max response was -22.1% (inactive).
`CCOC(=O)[C@]12CCCC=C1N(CCC1=CCCCC1)C(=O)[C@H](CC(=O)NCCCCc1ccccc1)C2` was tested, and the max response was 0.467% (inactive).
`COc1ccc(-c2ccc(C(=O)NCCN3CCOCC3)c3occc23)c(C)c1` was tested, and the max response was 2.58% (inactive).
`O=C(Nc1ccc(Cl)cc1)C1Cc2c(-c3ccc4c(c3)OCO4)ccnc2O1` (stereo not given) was tested, and the max response was -13.4% (inactive).
`CC(C)NC(=O)NC(=O)COC(=O)c1ccc(NC(=O)CC#N)cc1` was tested, and the max response was -8.69% (inactive).
In the case of `CC(C)c1ccc(CC(=O)N2CCC2(C)C(=O)NS(=O)(=O)c2ccc(C(C)(C)C)cc2)cc1` (stereo not given), the max response was 3.85% (inactive).
With `CCN1CCN(CCNC(=O)c2ccc3c(c2)NC(=O)/C(=C\c2cccc(Cl)c2)S3)CC1` the max response was -64.1% (active).
With `CC(C)N(C(=O)CSc1nnc(NC2CC2)s1)c1ccccc1` the max response was 2.4% (inactive).
With `CCCCN(C=O)c1c(CC)nc2c(OCCC3CCCCC3)cccn12` the max response was -11.5% (inactive).
With `Clc1cccc(-c2nc3nc4ccccc4nc3n2Cc2ccco2)c1` the max response was -4.59% (inactive).
`CCOC(=O)C(C(=O)c1ccccc1)C(c1ccccc1)c1nccc2ccccc12` (stereo not given) was tested, and the max response was -6.07% (inactive).
`Cc1nn(-c2ccc([N+](=O)[O-])cc2)c(N)c1-c1ccccc1` was tested, and the max response was -3.48% (inactive).
`COC(=O)[C@]12CCCCC=C1N(Cc1ccccc1)C(=O)[C@H](CC(=O)NCc1ccc(C)o1)C2` was tested, and the max response was -16.1% (inactive).
For `CCCCN1C(=O)C(CC(=O)NCc2cccs2)CC(C(=O)N2CCCCCC2)=C1C` (stereo not given), the max response was 8.96% (inactive).
For `CCN(CC)CCN(C)C(c1ccnc2ccccc12)c1nnnn1-c1ccc2c(c1)OCCO2` (stereo not given), the max response was -0.0355% (inactive).
For `CCCNC(=O)C1(C)CCCN(Cc2cccc(C(F)(F)F)c2)C1` (stereo not given), the max response was -5.32% (inactive).
With `CCN1C(=O)[C@@H]2[C@@H]3CN(S(=O)(=O)c4ccccc4C)[C@@H](c4ccc(Cl)cc4)[C@@H]3C(=O)C[C@@H]2C1=O` the max response was -5.23% (inactive).
In the case of `CC(=O)c1ccc(S(=O)(=O)N2CCN(C(=O)/C=C/c3ccc4ccccc4n3)CC2)cc1`, the max response was -58.5% (active).
`C/C(=N\NC(=O)c1ccc2ccccc2c1)c1cccnc1` was tested, and the max response was -3.12% (inactive).
In the case of `N#CCc1c(C#N)c(N)nc(N2CCCC2)c1C#N`, the max response was -5.04% (inactive).

Source: PubChem BioAssay AID652105 (National Center for Advancing Translational Sciences (NCATS), 2013)
% is set by controls: 0 for no effect and ±100 for the full control effect.
Note: value at the top dose of about 77 µM.
